Inconclusive results are not listed. Entries that show only a call come without a potency. Calls of active or inactive are those of the source. Calls follow the shape of the full dose curve.
The molecules below were run against D(2) dopamine receptor (Homo sapiens) (UniProt P14416) (assay: Dopamine D2 receptor (DRD2) small molecule agonists, cell-based qHTS assay (AID 1963594; also: nearly all actives have a fitted effect of over 35% in size)). Details: HEK293-DRD2 cAMP HTRF, agonist mode, 30 min; series mostly up to 92.4 µM.
D(2) dopamine receptor (Homo sapiens), sequence (P14416 whole entry, looked up): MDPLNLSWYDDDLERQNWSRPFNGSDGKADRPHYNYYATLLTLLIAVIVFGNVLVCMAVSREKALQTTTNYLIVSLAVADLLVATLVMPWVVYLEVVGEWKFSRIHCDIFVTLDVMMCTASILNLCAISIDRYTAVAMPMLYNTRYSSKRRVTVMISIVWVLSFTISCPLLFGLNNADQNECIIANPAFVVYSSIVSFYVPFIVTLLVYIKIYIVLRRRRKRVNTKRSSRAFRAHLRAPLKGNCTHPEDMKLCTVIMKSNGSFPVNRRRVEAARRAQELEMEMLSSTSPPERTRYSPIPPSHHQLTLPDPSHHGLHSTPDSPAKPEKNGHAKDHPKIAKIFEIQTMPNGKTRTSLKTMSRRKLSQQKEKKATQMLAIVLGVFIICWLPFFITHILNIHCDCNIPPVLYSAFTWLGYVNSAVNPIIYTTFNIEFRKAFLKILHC
Excerpt: National Center for Advancing Translational Sciences [NCATS]
Division of Preclinical Innovation [DPI]
U.S. Environmental Protection Agency [EPA]
National Institutes of Environmental Health Sciences [NIEHS]
National Toxicology Program [NTP]
U.S. Food and Drug Administration [FDA]
DRD2 is the D2 subtype of the dopamine receptor, which is coupled to Gi subtype of G protein-coupled receptor. This G protein-coupled receptor inhibits adenylyl cyclase activity. The DRD2-HEK293 cell line stably expressing D2 dopamine receptor can be used for screening agonists and antagonists of interactions between D2 and its ligands. The Hek293-DRD2 cAMP assay is based on HTRF technology. It measures changes of cAMP accumulation in response to Gi coupled GPCR activation or inhibition.
Tox21 Assay Protocol Summary:
DRD2-Hek293 cells were dispensed at 600 cells/3uL/well in 1536-well white plates using a Multidrop Dispenser. After the assay plates were incubated at a 37 C/5% CO2 incubator for 24 h, 1 uL of Ro20-1724 at final concentration of 0.1 mM was transferred to the assay plate by a Flying Reagent Dispenser. Following Ro20-1724 addition, 23 nL of compound dissolved in DMSO, positive controls or DMSO only was added to the assay plates via Wako pintool station. The assay plates were incubated at room temperature for 10 min. Next, 1 uL of NKH477 at 200nM was added into the plates. After the assay plates were incubated at room temperature for an additional 30 min, 2.5 ul/well of cAMP-d2 and 2.5 ul/well of anti-cAMP-cryptate were added respectively into the assay plates using a Flying Reagent Dispenser. The plates were incubated at room temperature for 1 h. The fluorescence intensity in the plates was measured at 340 nm excitation and 665 & 620 nm emission by an Envision plate reader.
In the case of `Nc1ccn([C@@H]2O[C@H](CO)[C@@H](O)[C@@H]2O)c(=O)n1`, the Potency is reported as “inactive”. For `CC(C)c1ccccc1C(C)C`, the Potency was “inactive”. `CC(=O)N(CC(O)CO)c1c(I)c(C(=O)NCCO)c(I)c(C(=O)NCC(O)CO)c1I` (stereo not given) was tested, and the Potency was “inactive”. In the case of `O=[N+]([O-])c1cc(C2CCCCC2)c(O)c([N+](=O)[O-])c1`, the Potency is reported as “inactive”. With `CC(C)(CO)C(O)C(=O)NCCCO` (stereo not given) the Potency was “inactive”. In the case of `NO`, the Potency is reported as “inactive”. With `CN(C)c1ccncc1` the Potency was “inactive”. In the case of `CCCOCC(C)OCC(C)O` (stereo not given), the Potency is reported as “inactive”. With `CN1[C@@H]2CC(OC(=O)[C@H](CO)c3ccccc3)C[C@H]1[C@@H]1O[C@@H]12` (stereo not given in full) the Potency was “inactive”. With `CC(C)c1nnc2ccc(-c3ocnc3-c3cc(F)ccc3F)cn12` the Potency was “inactive”. With `Cc1ccc(Br)cc1` the Potency was “inactive”. For `Clc1ccc(Nc2nnc(Cc3ccncc3)c3ccccc23)cc1`, the Potency was “inactive”. `NCCCOCCOCCOCCCN` was tested, and the Potency was “inactive”. With `COC1=C(OC)C(=O)C(CCCCCCCCCCO)=C(C)C1=O` the Potency was “inactive”. In the case of `CC1=C(/C=C/C(C)=C/C=C/C(C)=C/C=O)C(C)(C)CCC1`, the Potency is reported as “inactive”. In the case of `O=C1NC(=O)c2cccc3cccc1c23`, the Potency is reported as “inactive”. `c1ccc2sc(SN(C3CCCCC3)C3CCCCC3)nc2c1` was tested, and the Potency was “inactive”. In the case of `c1ccc(-c2nc[nH]c2-c2ccccc2)cc1`, the Potency is reported as “inactive”. For `O=C(O)CN1C(=O)c2cccc3cccc(c23)C1=O`, the Potency was “inactive”. In the case of `Cc1cc2c(C(C)C)c(O)c(O)c(C=O)c2c(O)c1-c1c(C)cc2c(C(C)C)c(O)c(O)c(C=O)c2c1O`, the Potency is reported as “inactive”. `CC(=O)O[C@@]12CO[C@@H]1C[C@H](O)[C@@]1(C)C(=O)[C@H](O)C3=C(C)[C@@H](OC(=O)[C@H](O)[C@@H](NC(=O)OC(C)(C)C)c4ccccc4)C[C@@](O)([C@@H](OC(=O)c4ccccc4)[C@H]21)C3(C)C` was tested, and the Potency was “inactive”. `COc1nc(C)nc(Cl)c1NC1=NCCN1` was tested, and the Potency was “inactive”. With `Cc1onc(-c2c(Cl)cccc2Cl)c1C(=O)N[C@@H]1C(=O)N2[C@@H]1SC(C)(C)[C@@H]2C(=O)O` the Potency was “inactive”. `C[C@H]1[C@H](NC(=O)/C(=N/OC(C)(C)C(=O)O)c2csc(N)n2)C(=O)N1S(=O)(=O)O` (stereo in doubt) was tested, and the Potency was “inactive”. With `CN(C)c1ccc(N=NS(=O)(=O)O)cc1` the Potency was “inactive”. `C=C[Si]1(C)O[Si](C)(C=C)O[Si](C)(C=C)O[Si](C)(C=C)O1` (stereo not given) was tested, and the Potency was “inactive”. In the case of `CC(C)CCCCCOC(=O)CCCCC(=O)OCCCCCC(C)C`, the Potency is reported as “inactive”. `NC(CCC(=O)O)C(=O)O` (stereo not given) was tested, and the Potency was “inactive”. `Brc1cc2ccccc2c2ccccc12` was tested, and the Potency was “inactive”. `CCOCC(C)O` (stereo not given) was tested, and the Potency was “inactive”. `NCCCCCCNCCCCCCN` was tested, and the Potency was “inactive”. `C=C(C)C(=O)OC` was tested, and the Potency was “inactive”. In the case of `O=C(Oc1ccccc1)c1ccc2ccccc2c1O`, the Potency is reported as “inactive”. For `CN(C)CCCO[C@@H]1[C@H]2OC(C)(C)O[C@H]2O[C@@H]1C(O)CO` (stereo not given in full), the Potency was “inactive”. `Cc1cccc(Br)c1` was tested, and the Potency was “inactive”. With `C[C@H]1O[C@@H](O[C@H]2CC[C@@]3(C)[C@H](CC[C@@H]4[C@@H]3C[C@@H](O)[C@]3(C)[C@@H](C5=CC(=O)OC5)CC[C@]43O)C2)C[C@H](O)[C@@H]1O[C@H]1C[C@H](O)[C@H](O[C@H]2C[C@H](O)[C@H](O[C@@H]3O[C@H](CO)[C@@H](O)[C@H](O)[C@H]3O)[C@@H](C)O2)[C@@H](C)O1` the Potency was “inactive”. In the case of `O=C1[C@@H]2[C@H]3CC[C@H](C3)[C@@H]2C(=O)N1CCCCN1CCN(c2ncccn2)CC1`, the Potency is reported as 94.4 nM (active). With `O=S(c1cc(Cl)cc(Cl)c1O)c1cc(Cl)cc(Cl)c1O` the Potency was “inactive”. For `CC(=O)OCC(CCn1cnc2cnc(N)nc21)COC(C)=O`, the Potency was “inactive”. For `CCc1oc2ccccc2c1C(=O)c1cc(I)c(O)c(I)c1`, the Potency was “inactive”.

— PubChem BioAssay (Tox21)
Potency is read from the fitted curve at half-maximal effect.
